The values below come from PubChem BioAssay (EPA / NIEHS).

For test [1], the target named is Caspase-3 (Homo sapiens) (UniProt P42574). Kind of test: NVS_ENZ_hCASP3: NovaScreen (NVS) Enzymatic Assay for human Caspase 3 (CASP3) (AID 2283139). The gist of the method:
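Recombinant human caspase-3 from E. coli with a fluorogenic substrate, read by fluorescence 1 h after dosing. Primary screen in duplicate at 25 uM. Actives (for example ≥30% inhibition) rerun as concentration-response up to 50 uM.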

Test [2] concerns the target human Beta-secretase (BACE), BACE1 (gene 23621) (UniProt P56817). Description: NVS_ENZ_hBACE: NovaScreen (NVS) Enzymatic Assay for human Beta-secretase (BACE) (AID 2283140).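 Also: hits are inhibitors that reduce fluorescent substrate signal versus DMSO.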 In a few lines:
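Cell-free assay of recombinant Sf9-expressed human BACE with fluorescent substrate, read by fluorescence intensity after 1 h. Primary screen in duplicate at 25 uM; actives then run in concentration series; loss of signal relative to DMSO.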

Test [3] concerns the target human AKT serine/threonine Kinase 2 (AKT2), AKT2 (gene 208) (UniProt P31751). Description: NVS_ENZ_hAKT2: NovaScreen (NVS) Enzymatic Assay for human AKT serine/threonine Kinase 2 (AKT2) (AID 2283141). The gist of the method: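 Cell-free fluorescence/electrophoretic mobility shift readout of recombinant human AKT2 activity, 1 h after chemical dosing. Duplicate primary screen at 25 uM, then singleton concentration-response up to 50 uM; loss of signal versus DMSO baseline.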

Test [4] concerns the target human Fibroblast Growth Factor Receptor 1 (FGFR1), FGFR1 (gene 2260) (UniProt P11362). Description: NVS_ENZ_hFGFR1: NovaScreen (NVS) Enzymatic Assay for human Fibroblast Growth Factor Receptor 1 (FGFR1) (AID 2283159).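 As to AC50: hits lower the signal so potencies describe inhibitors of the kinase.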 In a few lines:
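Cell-free recombinant kinase with fluorescent substrate, product separated by electrophoretic mobility shift; read 1 hour after dosing, loss of signal relative to DMSO. Initial screen in duplicate at 25 uM, actives followed in concentration series.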

Test [5] deals with human Aurora Kinase A - serine/threonine-protein Kinase 6 (AurA), AURKA (gene 6790) (UniProt O14965). Kind of test: NVS_ENZ_hAurA: NovaScreen (NVS) Enzymatic Assay for human Aurora Kinase A - serine/threonine-protein Kinase 6 (AurA) (AID 2283142). In a few lines: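 Cell-free enzymatic assay with human Aurora A, 1 hour after dosing. Fluorescent substrate turnover detected after electrophoretic mobility shift separation of substrate and product. Screened at 25 uM, actives retested in concentration-response up to 50 uM.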

Test [6] addresses CDK2 (gene 1017) (UniProt P24941). Description: NVS_ENZ_hCDK2: NovaScreen (NVS) Enzymatic Assay for human Cyclin-Cependent Kinase 2 (CDK2) (AID 2283144). The gist of the method:
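Cell-free recombinant human CDK2 with fluorescent substrate, product separated by electrophoretic mobility shift; 1 hr read. Primary screen at 25 uM in duplicate, actives retested in concentration-response up to 50 uM; loss of signal versus DMSO.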

Test [7] concerns the target human Colony Stimulating Factor 1 Receptor (CSF1R), CSF1R (gene 1436) (UniProt P07333). Description: NVS_ENZ_hCSF1R: NovaScreen (NVS) Enzymatic Assay for human Colony Stimulating Factor 1 Receptor (CSF1R) (AID 2283150). In a few lines: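 Cell-free recombinant human CSF1R kinase with fluorescent substrate, product separated by electrophoretic mobility shift; read 1 h after dosing. Primary screen at 25 uM in duplicate, actives then in concentration-response up to 50 uM, relative to DMSO.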

Test [8] deals with human Epidermal Growth Factor Receptor (EGFR), EGFR (gene 1956) (UniProt P00533). Description: NVS_ENZ_hEGFR: NovaScreen (NVS) Enzymatic Assay for human Epidermal Growth Factor Receptor (EGFR) (AID 2283151). In a few lines: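 Cell-free kinase assay, fluorescence plus electrophoretic mobility shift separating substrate and product, read 1 hour after dosing; loss of signal vs DMSO. Duplicate screen at 25 uM, then concentration-response to 50 uM.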

The target in test [9] is human Esterase Plasma (ES), BCHE (gene 590) (UniProt P06276). Description: NVS_ENZ_hES: NovaScreen (NVS) Enzymatic Assay for human Esterase Plasma (ES) (AID 2283157). In a few lines:
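Esterase from human plasma, cell-free, colorimetric absorbance read 0.25 h after dosing. Screened at 25 uM in duplicate, with threshold-passing chemicals run in concentration-response up to 50 uM; loss of signal fitted versus DMSO.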

Test [10] addresses human Ephrin type-A Receptor 1 (EphA1), EPHA1 (gene 2041) (UniProt P21709). Kind of test: NVS_ENZ_hEphA1: NovaScreen (NVS) Enzymatic Assay for human Ephrin type-A Receptor 1 (EphA1) (AID 2283158).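 Also: activity is signal loss versus DMSO meaning EphA1 kinase inhibition.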 In a few lines: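 Recombinant kinase, fluorescent substrate, mobility-shift separation, fluorescence read at 1 h. Single-point duplicates at 25 uM; hits (e.g., ≥30% inhibition) run singleton concentration-response, max 50 uM. DMSO = negative control/baseline.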

The target in test [11] is human FYN Proto-Oncogene, Src family Tyrosine Kinase (Fyn), FYN (gene 2534) (UniProt P06241). Description: NVS_ENZ_hFyn: NovaScreen (NVS) Enzymatic Assay for human FYN Proto-Oncogene, Src family Tyrosine Kinase (Fyn) (AID 2283161). In a few lines: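 Recombinant enzyme with fluorescent substrate, product separated by electrophoretic mobility shift; read 1 h after dosing. Duplicate 25 uM single-point screen, actives retested in concentration series; loss of signal vs DMSO.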

Test [12] concerns the target Histone deacetylase 3 (Homo sapiens) (UniProt O15379). Description: NVS_ENZ_hHDAC3: NovaScreen (NVS) Enzymatic Assay for human Histone Deacetylase 3 (HDAC3) (AID 2283163). In a few lines: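 Recombinant human HDAC3 with fluorescent substrate, 1 h after dosing; product separated from substrate by electrophoretic mobility shift and read by fluorescence. Primary screen at 25 uM in duplicate; actives (e.g. ≥30% inhibition) retested in concentration-response up to 50 uM.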

Test [13] deals with Protein deacetylase HDAC6 (Homo sapiens) (UniProt Q9UBN7). Kind of test: NVS_ENZ_hHDAC6: NovaScreen (NVS) Enzymatic Assay for human Histone Deacetylase 6 (HDAC6) (AID 2283164). The gist of the method: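 Recombinant human HDAC6 with fluorescent substrate, 1 h; product separated from substrate by electrophoretic mobility shift. Primary screen in duplicate at 25 uM; actives retested singly in concentration-response up to 50 uM, fitted relative to DMSO.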

Test [14] addresses human Casein Kinase 1-delta (CK1D), CSNK1D (gene 1453) (UniProt P48730). Kind of test: NVS_ENZ_hCK1D: NovaScreen (NVS) Enzymatic Assay for human Casein Kinase 1-delta (CK1D) (AID 2283148). In a few lines: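 Recombinant human CK1-delta, cell-free; fluorescent substrate with electrophoretic mobility-shift separation of product, read 1 h after dosing. Single 25 uM duplicate screen, then concentration-response up to 50 uM; loss of signal vs DMSO.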

The target in test [15] is human Dual Specificity Protein Phosphatase 3 (DUSP3), DUSP3 (gene 1845) (UniProt P51452). Description: NVS_ENZ_hDUSP3: NovaScreen (NVS) Enzymatic Assay for human Dual Specificity Protein Phosphatase 3 (DUSP3) (AID 2283152). In a few lines: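 Cell-free assay with recombinant human DUSP3 and fluorogenic substrate, read by fluorescence intensity. Primary screen ran duplicate at 25 uM; actives followed up in concentration series; loss of signal versus DMSO scored.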

Results filed as inconclusive are left out. The source made the active and inactive calls. The calls were made as follows: active = hit-call score of the fitted dose curve at least 0.9, where 1 is the maximum; inconclusive = response in the unintended direction; inactive = score below 0.9.

human Colony Stimulating Factor 1 Receptor (CSF1R), CSF1R (gene 1436), sequence (P07333 whole entry, looked up): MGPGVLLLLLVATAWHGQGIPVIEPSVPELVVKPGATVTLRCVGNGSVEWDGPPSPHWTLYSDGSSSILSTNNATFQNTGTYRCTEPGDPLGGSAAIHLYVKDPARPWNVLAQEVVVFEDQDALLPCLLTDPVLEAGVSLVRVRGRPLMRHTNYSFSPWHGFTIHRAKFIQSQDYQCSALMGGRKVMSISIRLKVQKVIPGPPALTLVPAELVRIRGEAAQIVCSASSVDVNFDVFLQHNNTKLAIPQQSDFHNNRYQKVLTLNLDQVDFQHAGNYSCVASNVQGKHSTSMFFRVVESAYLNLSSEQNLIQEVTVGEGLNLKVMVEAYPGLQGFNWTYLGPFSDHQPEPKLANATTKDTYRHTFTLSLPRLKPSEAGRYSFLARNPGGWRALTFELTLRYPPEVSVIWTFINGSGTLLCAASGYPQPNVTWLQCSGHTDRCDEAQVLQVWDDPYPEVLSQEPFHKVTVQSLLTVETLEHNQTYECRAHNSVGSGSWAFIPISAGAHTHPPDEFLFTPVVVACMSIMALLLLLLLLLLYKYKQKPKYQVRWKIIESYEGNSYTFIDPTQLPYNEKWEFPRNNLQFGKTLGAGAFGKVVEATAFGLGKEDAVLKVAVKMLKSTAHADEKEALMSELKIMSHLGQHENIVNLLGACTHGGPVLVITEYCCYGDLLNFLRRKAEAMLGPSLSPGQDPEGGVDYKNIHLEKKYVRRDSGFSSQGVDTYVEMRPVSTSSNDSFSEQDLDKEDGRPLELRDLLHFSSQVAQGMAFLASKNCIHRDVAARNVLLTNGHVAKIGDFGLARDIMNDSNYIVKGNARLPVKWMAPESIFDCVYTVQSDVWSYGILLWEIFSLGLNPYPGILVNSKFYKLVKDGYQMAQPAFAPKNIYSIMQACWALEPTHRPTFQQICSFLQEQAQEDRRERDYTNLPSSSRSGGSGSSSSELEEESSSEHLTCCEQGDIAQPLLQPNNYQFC
human Beta-secretase (BACE), BACE1 (gene 23621), sequence (P56817 whole entry, looked up): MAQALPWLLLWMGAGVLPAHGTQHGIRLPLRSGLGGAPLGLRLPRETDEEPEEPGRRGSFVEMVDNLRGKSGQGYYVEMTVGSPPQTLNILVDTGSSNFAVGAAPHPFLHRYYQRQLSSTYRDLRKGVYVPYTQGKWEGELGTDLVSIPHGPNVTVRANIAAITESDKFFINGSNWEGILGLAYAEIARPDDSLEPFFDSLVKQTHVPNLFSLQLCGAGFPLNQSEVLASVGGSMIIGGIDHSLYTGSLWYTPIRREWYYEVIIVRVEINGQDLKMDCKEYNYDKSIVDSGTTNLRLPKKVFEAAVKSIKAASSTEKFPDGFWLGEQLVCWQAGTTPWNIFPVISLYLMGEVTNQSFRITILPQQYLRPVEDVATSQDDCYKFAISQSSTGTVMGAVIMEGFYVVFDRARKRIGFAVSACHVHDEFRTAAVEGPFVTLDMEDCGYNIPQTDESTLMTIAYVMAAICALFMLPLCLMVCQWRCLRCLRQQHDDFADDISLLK
human Aurora Kinase A - serine/threonine-protein Kinase 6 (AurA), AURKA (gene 6790), sequence (O14965 whole entry, looked up): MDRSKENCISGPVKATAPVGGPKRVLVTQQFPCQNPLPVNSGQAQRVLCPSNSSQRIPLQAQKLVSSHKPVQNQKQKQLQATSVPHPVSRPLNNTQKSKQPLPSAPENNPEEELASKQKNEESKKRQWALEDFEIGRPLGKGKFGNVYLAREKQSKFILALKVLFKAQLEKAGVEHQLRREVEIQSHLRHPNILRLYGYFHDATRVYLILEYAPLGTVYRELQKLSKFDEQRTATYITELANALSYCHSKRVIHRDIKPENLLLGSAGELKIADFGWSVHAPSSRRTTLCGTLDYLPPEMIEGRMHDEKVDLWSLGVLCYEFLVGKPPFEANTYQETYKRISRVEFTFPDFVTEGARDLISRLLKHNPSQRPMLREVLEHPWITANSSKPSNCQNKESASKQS
human Epidermal Growth Factor Receptor (EGFR), EGFR (gene 1956), sequence (P00533 whole entry, looked up): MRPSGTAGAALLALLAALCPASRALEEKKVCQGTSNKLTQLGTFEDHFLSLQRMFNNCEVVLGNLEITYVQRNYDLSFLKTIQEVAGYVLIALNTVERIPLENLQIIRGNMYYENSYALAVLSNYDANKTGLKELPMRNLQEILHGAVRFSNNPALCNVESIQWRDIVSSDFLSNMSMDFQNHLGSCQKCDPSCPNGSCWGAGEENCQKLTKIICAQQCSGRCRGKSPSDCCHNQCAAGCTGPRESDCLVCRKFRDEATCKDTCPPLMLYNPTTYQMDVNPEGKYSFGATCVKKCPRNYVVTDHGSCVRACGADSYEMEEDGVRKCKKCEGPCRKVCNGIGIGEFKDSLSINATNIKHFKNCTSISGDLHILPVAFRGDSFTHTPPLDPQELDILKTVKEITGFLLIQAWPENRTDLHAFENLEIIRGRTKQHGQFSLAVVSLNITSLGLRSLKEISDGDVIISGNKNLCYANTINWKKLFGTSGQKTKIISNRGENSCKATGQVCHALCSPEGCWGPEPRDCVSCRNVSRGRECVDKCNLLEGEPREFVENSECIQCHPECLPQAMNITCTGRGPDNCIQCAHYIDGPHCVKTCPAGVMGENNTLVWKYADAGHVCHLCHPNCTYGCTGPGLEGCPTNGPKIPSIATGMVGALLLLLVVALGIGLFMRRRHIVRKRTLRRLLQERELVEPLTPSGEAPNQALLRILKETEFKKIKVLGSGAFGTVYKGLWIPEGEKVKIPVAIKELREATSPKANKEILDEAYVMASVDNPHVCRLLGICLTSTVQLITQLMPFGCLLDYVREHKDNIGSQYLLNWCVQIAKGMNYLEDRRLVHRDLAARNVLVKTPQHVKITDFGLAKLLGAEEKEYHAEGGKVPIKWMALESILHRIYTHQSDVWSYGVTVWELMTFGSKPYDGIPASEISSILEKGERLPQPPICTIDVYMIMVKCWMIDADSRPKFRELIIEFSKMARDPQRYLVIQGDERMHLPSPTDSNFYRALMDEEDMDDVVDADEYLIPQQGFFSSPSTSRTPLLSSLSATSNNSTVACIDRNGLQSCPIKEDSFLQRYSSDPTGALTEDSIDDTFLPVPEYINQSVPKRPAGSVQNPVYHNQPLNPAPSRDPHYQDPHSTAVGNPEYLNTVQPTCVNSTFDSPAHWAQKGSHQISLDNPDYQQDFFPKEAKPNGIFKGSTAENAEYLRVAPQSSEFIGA
human Ephrin type-A Receptor 1 (EphA1), EPHA1 (gene 2041), sequence (P21709 whole entry, looked up): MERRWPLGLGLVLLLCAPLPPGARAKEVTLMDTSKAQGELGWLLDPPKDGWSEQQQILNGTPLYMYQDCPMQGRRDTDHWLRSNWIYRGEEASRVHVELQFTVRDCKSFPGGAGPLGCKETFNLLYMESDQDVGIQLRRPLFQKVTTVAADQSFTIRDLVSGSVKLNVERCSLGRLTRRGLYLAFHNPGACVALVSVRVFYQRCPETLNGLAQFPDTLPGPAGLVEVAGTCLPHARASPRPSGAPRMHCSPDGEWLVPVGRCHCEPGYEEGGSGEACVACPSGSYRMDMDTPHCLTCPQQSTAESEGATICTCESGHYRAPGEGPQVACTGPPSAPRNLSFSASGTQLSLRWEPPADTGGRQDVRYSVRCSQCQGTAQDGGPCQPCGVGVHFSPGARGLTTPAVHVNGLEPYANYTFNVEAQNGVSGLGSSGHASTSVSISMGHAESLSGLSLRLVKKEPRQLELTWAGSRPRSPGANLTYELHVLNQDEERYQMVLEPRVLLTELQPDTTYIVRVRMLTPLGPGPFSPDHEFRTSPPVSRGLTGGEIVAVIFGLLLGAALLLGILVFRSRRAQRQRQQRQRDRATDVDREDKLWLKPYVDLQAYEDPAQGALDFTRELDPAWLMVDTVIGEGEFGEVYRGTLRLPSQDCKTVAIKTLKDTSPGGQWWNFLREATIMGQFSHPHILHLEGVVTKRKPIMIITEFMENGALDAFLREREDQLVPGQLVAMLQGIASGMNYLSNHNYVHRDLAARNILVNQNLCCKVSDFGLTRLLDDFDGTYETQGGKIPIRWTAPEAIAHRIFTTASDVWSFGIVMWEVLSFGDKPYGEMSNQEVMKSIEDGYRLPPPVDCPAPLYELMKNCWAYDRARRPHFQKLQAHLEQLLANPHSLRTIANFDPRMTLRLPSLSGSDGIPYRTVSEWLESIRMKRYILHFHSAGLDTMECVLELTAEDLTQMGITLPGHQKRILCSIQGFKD
human Fibroblast Growth Factor Receptor 1 (FGFR1), FGFR1 (gene 2260), sequence (P11362 whole entry, looked up): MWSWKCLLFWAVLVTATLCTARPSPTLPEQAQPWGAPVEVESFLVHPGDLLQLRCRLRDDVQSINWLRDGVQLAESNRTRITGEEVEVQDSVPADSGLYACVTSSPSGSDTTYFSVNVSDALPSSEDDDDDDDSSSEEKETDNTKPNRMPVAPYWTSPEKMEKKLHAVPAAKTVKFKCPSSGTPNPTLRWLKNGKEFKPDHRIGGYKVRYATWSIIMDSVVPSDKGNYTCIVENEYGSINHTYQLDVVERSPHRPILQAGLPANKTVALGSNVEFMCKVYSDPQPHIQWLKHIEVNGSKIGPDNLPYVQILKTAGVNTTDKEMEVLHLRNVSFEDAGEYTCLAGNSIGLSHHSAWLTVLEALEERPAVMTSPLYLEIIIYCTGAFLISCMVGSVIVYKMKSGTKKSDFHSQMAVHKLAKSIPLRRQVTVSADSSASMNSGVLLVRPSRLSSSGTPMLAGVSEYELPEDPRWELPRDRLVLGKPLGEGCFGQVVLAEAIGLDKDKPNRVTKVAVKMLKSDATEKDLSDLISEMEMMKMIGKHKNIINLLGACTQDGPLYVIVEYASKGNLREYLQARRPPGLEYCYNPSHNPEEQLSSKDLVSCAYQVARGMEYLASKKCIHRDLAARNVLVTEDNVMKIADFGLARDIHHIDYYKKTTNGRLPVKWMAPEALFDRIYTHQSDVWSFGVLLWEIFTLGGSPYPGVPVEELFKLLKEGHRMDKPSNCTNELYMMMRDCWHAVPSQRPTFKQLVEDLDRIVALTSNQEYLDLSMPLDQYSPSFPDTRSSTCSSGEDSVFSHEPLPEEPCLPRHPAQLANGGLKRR
human Dual Specificity Protein Phosphatase 3 (DUSP3), DUSP3 (gene 1845), sequence (P51452 whole entry, looked up): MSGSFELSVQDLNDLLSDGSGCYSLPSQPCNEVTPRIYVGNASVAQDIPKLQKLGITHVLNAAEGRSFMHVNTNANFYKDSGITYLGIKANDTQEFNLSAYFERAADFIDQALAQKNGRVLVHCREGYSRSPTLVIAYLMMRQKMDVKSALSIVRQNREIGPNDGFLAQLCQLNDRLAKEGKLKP

For orientation: AC50 means the midpoint of the concentration-response curve, whichever way the signal moves. Consider `CC(C)(c1ccccc1)c1ccc(O)cc1`, for which the outcome in [1] was inactive. Besides, in test [2], the AC50 is 20.3 µM (active).
Take `CCC(C)(c1ccc(O)cc1)c1ccc(O)cc1`: the AC50 in [2] is 11.2 µM (active).
For the compound `Cc1ccc(O)c(C)c1`, the result in test [2] was inactive.
On to `CCCCCCOC(=O)c1ccccc1C(=O)OCCCCCC`, for which the result in [2], in test [3] and in test [4] was inactive.
With `CC1=C2C[C@H]3[C@@H](CC=C4C[C@@H](O)CC[C@@]43C)[C@@H]2CC[C@]12O[C@@H]1C[C@H](C)CN[C@H]1[C@H]2C`, the AC50 in test [3] was 12.5 µM (active); in test [9] it was 12.5 µM (active); in [4] it was 21.1 µM (active). Also, the compound was called inactive in test [5], in test [6], in [7], in test [8], in test [10] and in [11]. In addition, the compound was classed as inactive in test [12] and in test [13].
For the compound `O=C(O)C(F)(F)C(F)(F)C(F)(F)C(F)(F)C(F)(F)C(F)(F)C(F)(F)C(F)(F)F`, the AC50 in test [2] is 10.7 µM (active); in [5], 13.1 µM (active). Further, the call in [14], in [7], in [8], in [10], in [4] and in test [11] was inactive.
In the case of `Cc1cc2c3c(c1)C(c1ccccc1)=N[C@@H](NC(=O)c1ccncc1)C(=O)N3CC2`, the compound was called inactive in test [5] and in test [4].
As for `O=C(NC(=O)c1cc(F)c(F)cc1Cl)Nc1cc(F)ccc1N1CCC(C(=O)O)CC1`, in [2], the AC50 is 7.81 µM (active).
`CC(C)C(=O)OCC(C)(C)C(OC(=O)C(C)C)C(C)C` (stereo not drawn): the compound was called inactive in [5].
In the case of `CCCCCCCCCc1ccc(O)cc1`, the call in test [2] and in test [10] was inactive. Besides, in [15], the AC50 is 13.2 µM (active).
Consider `Oc1c(Cl)c(Cl)c(Cl)c(Cl)c1Cl`, for which the compound was classed as inactive in [2].
With `O=C(O)C(F)(F)C(F)(F)C(F)(F)C(F)(F)C(F)(F)C(F)(F)C(F)(F)C(F)(F)C(F)(F)F`, the AC50 in test [2] was 3.53 µM (active); in test [15], 13 µM (active).
With `Cc1cccc(C)c1N`, the result in test [2] and in [14] was inactive.
As for `ClC(Cl)=C(c1ccc(Cl)cc1)c1ccc(Cl)cc1`, the compound was classed as inactive in test [2] and in test [4].
For `O=C(O)C(F)(F)C(F)(F)C(F)(F)C(F)(F)C(F)(F)F`, the outcome in test [6], in test [8] and in [12] was inactive.
Regarding `CCCN(CCC)N=O`, the compound was classed as inactive in [5], in [6], in [14], in [7] and in [9].
